Measured values published in PubChem BioAssay (NCATS).
Unmarked numbers belong to inactive results. Inconclusive results are not listed. The source made the active and inactive calls. Unless noted, calls come from the whole dose curve; as a rule, active = well fitted curve in the direction sought with a large enough effect; inconclusive = small, poorly fitted or top-dose-only effect, or another doubt; inactive = no such curve, though single readings can be large; an effect the other way counts as inactive or inconclusive.

Columns and labels:
[1] = target: Tumor susceptibility gene 101 protein (Homo sapiens) (UniProt Q99816); assay: qHTS Assay for Iinhibitors of HIV-1 Budding by Blocking the Interaction of PTAP/TSG101: Hit Validation (AID 651600); note: nearly all actives have a fitted effect of over 70% in size; note: potency is the fitted concentration of half-maximal effect; for activity change, negative = inhibition: % is set by controls: 0 for no effect and ±100 for the full control effect
Sequence of Tumor susceptibility gene 101 protein (Homo sapiens) (Q99816 whole entry, looked up): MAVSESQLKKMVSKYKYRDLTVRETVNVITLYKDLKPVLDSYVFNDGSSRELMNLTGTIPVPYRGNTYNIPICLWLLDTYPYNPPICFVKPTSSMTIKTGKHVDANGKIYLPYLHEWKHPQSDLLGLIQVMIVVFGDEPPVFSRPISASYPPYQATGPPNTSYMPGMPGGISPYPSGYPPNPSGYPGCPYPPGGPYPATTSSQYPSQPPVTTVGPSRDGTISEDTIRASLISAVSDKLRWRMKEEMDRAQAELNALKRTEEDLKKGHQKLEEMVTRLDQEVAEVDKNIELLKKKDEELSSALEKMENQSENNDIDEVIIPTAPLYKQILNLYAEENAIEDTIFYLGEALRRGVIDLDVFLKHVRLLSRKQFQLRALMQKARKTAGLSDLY
In short: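 Measuring PTAP–Tsg101 interaction by FP: protein at 10 uM and fluorescent peptide at 50 nM (final), buffer 10 mM HEPES pH 7.5 with 0.15 M NaCl, 3 mM EDTA, 0.1 mM TCEP, 0.01% Tween 20; 20 min incubation, r.t.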

[2] = target: Rap guanine nucleotide exchange factor 3 (Homo sapiens) (UniProt O95398); assay: Confirmatory qHTS for antagonist of cAMP-regulated guanine nucleotide exchange factor 3 (EPAC1) (AID 1645880); conditions: EPAC1 Rap1B-BODIPY-GDP exchange, fluorescence; activity, negative = inhibition: at 115 µM (top of the series);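 note: plate controls were DMSO only for no effect and full effect of the ATA control for full effect; nearly all actives have a fitted effect of over 55% in size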
Sequence of Rap guanine nucleotide exchange factor 3 (Homo sapiens) (O95398 whole entry, looked up): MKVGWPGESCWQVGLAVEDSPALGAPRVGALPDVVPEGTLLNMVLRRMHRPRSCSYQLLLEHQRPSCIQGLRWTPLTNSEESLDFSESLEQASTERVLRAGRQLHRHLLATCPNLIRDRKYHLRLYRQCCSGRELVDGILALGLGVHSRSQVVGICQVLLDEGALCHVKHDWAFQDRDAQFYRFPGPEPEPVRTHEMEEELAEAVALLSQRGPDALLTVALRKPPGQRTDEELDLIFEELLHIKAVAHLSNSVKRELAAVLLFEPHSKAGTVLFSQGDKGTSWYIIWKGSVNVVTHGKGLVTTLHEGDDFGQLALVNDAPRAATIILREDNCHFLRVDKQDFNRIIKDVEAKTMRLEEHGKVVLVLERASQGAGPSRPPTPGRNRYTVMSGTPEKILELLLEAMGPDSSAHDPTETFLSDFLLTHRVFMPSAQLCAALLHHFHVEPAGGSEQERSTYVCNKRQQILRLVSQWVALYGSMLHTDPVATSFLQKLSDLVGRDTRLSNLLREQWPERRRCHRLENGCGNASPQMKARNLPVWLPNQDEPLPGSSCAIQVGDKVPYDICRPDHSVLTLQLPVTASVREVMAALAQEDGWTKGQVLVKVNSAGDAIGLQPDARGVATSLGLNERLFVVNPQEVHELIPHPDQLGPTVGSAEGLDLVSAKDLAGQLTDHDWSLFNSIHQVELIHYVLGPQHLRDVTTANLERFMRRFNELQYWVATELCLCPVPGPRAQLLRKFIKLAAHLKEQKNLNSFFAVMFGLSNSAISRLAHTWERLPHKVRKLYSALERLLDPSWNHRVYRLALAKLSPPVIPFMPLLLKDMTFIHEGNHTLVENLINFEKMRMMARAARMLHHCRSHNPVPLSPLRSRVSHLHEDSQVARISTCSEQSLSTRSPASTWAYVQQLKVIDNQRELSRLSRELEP
In short: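 Nucleotide exchange uses 100 nM EPAC1, 250 nM RAP1B-BODIPY-GDP and 50 uM GDP, with compounds in a concentration-titration series. After 5 min at room temperature, fluorescence (480 nm ex/540 nm em) is read every 5 min for 30 min. Data are normalized to control ATA and DMSO.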

[3] = target: Rap guanine nucleotide exchange factor 4 (Homo sapiens) (UniProt Q8WZA2); assay: Confirmatory qHTS for agonist of cAMP-regulated guanine nucleotide exchange factor 4 (EPAC2) (AID 1645884);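 note: nucleotide exchange releases bodipy-GDP from Rap1 and this lowers its fluorescence; nearly all actives have a fitted effect of over 65% in size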; note: potency is the fitted concentration of half-maximal effect; for activation: % is set by controls: 0 for no effect and ±100 for the full control effect
Sequence of Rap guanine nucleotide exchange factor 4 (Homo sapiens) (Q8WZA2 whole entry, looked up): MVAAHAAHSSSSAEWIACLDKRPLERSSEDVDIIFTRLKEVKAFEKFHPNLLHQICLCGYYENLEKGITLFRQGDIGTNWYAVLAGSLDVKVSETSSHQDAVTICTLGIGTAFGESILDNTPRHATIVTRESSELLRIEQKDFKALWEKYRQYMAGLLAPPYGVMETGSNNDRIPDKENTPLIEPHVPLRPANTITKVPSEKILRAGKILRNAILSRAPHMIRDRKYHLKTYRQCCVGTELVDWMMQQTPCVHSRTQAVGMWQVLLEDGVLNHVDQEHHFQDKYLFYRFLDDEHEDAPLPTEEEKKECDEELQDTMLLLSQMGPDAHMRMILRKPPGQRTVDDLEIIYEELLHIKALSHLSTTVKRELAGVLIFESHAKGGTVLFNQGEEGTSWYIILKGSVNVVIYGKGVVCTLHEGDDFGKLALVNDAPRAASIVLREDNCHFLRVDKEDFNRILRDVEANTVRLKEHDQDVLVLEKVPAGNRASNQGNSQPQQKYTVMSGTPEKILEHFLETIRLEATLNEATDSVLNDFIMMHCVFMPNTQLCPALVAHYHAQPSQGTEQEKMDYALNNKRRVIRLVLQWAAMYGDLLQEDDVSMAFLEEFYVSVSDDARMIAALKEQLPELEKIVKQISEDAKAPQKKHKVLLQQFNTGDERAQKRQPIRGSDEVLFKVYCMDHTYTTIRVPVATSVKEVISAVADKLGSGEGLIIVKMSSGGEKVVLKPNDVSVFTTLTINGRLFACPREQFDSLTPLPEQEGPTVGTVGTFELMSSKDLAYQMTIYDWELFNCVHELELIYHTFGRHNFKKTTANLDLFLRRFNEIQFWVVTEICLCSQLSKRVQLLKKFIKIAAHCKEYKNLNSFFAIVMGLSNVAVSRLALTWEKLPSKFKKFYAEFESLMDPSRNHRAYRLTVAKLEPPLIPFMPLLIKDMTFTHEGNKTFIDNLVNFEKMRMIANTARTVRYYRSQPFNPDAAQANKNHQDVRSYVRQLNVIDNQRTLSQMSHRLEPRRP

[4] = target: Rap guanine nucleotide exchange factor 4 (Homo sapiens) (UniProt Q8WZA2); assay: Confirmatory qHTS for antagonist of cAMP-regulated guanine nucleotide exchange factor 4 (EPAC2) (AID 1645885); note: nearly all actives have a fitted effect of over 25% in size; note: potency is the fitted concentration of half-maximal effect; for activity change, negative = inhibition: % is set by controls: 0 for no effect and ±100 for the full control effect
[5] = target: Rap guanine nucleotide exchange factor 3 (Homo sapiens) (UniProt O95398); assay: Counterscreen qHTS for antagonist of cAMP-regulated guanine nucleotide exchange factor 3 (EPAC1) (AID 1645888);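 note: fluorescence loss as bound BODIPY-GDP is released from Rap1B; % of control where 0% means no effect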
In short: (§1)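 Rap1B-BODIPY-GDP 250 nM + GDP 50 uM; cpds 7-pt, final 9.74 nM–152 uM (activator mode) or from 7.32 nM upwards (inhibitor mode); RT; FI 480/540 nm at 5 and 30 min, then ± cAMP, reread.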

[6] = target: Rap guanine nucleotide exchange factor 3 (Homo sapiens) (UniProt O95398); assay: Counterscreen qHTS for agonist of cAMP-regulated guanine nucleotide exchange factor 3 (EPAC1) (AID 1645889); note: nearly all actives have a fitted effect of over 40% in size; note: potency is the fitted concentration of half-maximal effect; for activation: % of control where 0% means no effect
In short: as §1

[7] = Stat Signaling Pathway (AID 446; active = well fitted curve in either direction with a large enough effect, not every such curve was filed as active;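 note: ME-180 cervical cancer cells given 40 pM IL-6 alongside compound; SIE-controlled beta-lactamase reporter measured as 460/530 nm FRET emission ratio; % is set by controls: 0 for no effect and ±100 for the full control effect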)
In short: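 IL-6/STAT signaling read in ME-180 cells via an SIE beta-lactamase reporter. Stimulus was 40 pM IL-6 (its AC50) for 5 hrs, so both activation and inhibition register.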

[8] = target: Glucocorticoid receptor (Homo sapiens) (UniProt P04150); assay: GR-GFP Redistribution (AID 450;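 active = compounds whose dose series gives a full or clear partial fitted curve of increased nuclear translocation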; note: potency is the fitted concentration of half-maximal effect); conditions: U2OS GR-GFP nuclear translocation, laser cytometry, 2 h
Sequence of Glucocorticoid receptor (Homo sapiens) (P04150 whole entry, looked up): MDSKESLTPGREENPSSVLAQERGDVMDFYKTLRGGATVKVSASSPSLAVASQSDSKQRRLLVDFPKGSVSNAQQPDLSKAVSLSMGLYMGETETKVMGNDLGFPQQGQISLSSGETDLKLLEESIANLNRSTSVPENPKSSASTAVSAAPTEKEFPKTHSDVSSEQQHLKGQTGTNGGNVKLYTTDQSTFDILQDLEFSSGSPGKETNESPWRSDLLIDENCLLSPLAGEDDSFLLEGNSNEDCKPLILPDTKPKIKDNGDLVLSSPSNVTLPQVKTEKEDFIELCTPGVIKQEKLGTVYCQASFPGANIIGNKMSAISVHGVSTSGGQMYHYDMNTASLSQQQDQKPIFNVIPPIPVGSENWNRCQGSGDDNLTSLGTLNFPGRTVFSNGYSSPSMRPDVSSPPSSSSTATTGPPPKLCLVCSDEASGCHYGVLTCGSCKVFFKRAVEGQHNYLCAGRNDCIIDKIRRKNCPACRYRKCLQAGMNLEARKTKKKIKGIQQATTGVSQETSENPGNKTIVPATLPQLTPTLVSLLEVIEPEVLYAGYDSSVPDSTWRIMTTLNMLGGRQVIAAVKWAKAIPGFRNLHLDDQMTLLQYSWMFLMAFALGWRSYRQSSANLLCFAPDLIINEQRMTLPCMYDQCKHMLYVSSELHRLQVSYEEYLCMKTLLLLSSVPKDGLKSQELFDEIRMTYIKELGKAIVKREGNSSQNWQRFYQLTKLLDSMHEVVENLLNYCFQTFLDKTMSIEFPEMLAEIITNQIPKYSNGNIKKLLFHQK

Row | Compound | Potency [1] | Potency [2] | Potency [3] | Potency [4] | Potency [5] | Potency [6] | activation [3] | activity change, negative = inhibition [5] | activation [6] | outcome [7] | Potency [8]
1 | Nc1ccc2nc3c(=O)n(CCc4ccccc4)c(=O)[nH]c3nc2c1 | 3.26 µM (active) | inactive | 100 µM (active) | 42.6 µM (active) | inactive | 70.8 µM (active) | – | – | – | – | –
2 | O=C(c1ccccc1)c1ccc(O)cc1O | 5.8 µM (active) | inactive | – | inactive | – | – | 17% [at 17.1 µM, percent relative to cAMP agonist control] | -16.9% [at 30.8 µM] | 6.44% [at 30.8 µM] | – | –
3 | O=C(NCc1ccc(F)cc1)c1cccc2c1C(=O)c1ccc(N3CCC(Cc4ccccc4)CC3)cc1S2(=O)=O | 10.3 µM (active) | inactive | – | inactive | – | – | 30% [at 17.1 µM, percent relative to cAMP agonist control] | 83.7% [at 30.8 µM] | – | – | –
4 | O=C1CCNc2ccc(-c3ccccc3)cc21 | 8.19 µM (active) | inactive | 112 µM (active) | inactive | inactive | 56.2 µM (active) | – | – | – | – | –
5 | O=C(O)c1ccccc1C1=Nc2ccc(O)cc2Oc2cc(O)ccc21 | 13 µM (active) | inactive | – | inactive | – | 15.8 µM (active) | 14.2% [at 17.1 µM, percent relative to cAMP agonist control] | -1.01% [at 30.8 µM] | – | – | –
6 | CCN(CC)c1ccc2cc(-c3nnc(-c4ccncc4)o3)c(=O)oc2c1 | inactive | inactive | 100 µM (active) | 75.7 µM (active) | inactive | – | – | – | – | inactive | 3.51 µM (active)
7 | Cc1nc2ccccc2n2c(O)c(CC(=O)O)cc12 | 14.6 µM (active) | inactive | 112 µM (active) | inactive | inactive | 44.7 µM (active) | – | – | – | – | –
8 | Cc1nn(C)c(C)c1N1C(=O)c2cccc3c(N)ccc(c23)C1=O | 2.59 µM (active) | inactive | 5.01 µM (active) | inactive | – | 11.2 µM (active) | – | – | – | – | –
9 | Cn1nc(-c2ccccc2)c2nc3ccccc3nc21 | 16.3 µM (active) | inactive | 100 µM (active) | 75.7 µM (active) | inactive | inactive | – | – | – | – | –
10 | CC1=Nc2ccccc2/C1=C\c1nc(-c2ccc(F)cc2)oc1O | 29.1 µM (active) | inactive | 112 µM (active) | inactive | inactive | 25.1 µM (active) | – | – | – | – | –
